From PubChem BioAssay (EPA / NIEHS)
Inconclusive results are not listed. Active and inactive are the calls of the source. Rule for the calls: active = hit-call score of the fitted dose curve at least 0.9, where 1 is the maximum; inconclusive = response in the unintended direction; inactive = score below 0.9.

Key:
[1] = target: human CYP2D6, CYP2D6 (gene 1565) (UniProt P10635); experiment: NVS_ADME_hCYP2D6: NovaScreen (NVS) CYP450-related Enzyme Activity (ADME) Assay for human CYP2D6 (AID 2283107)
Chain of human CYP2D6, CYP2D6 (gene 1565) (P10635 whole entry, looked up): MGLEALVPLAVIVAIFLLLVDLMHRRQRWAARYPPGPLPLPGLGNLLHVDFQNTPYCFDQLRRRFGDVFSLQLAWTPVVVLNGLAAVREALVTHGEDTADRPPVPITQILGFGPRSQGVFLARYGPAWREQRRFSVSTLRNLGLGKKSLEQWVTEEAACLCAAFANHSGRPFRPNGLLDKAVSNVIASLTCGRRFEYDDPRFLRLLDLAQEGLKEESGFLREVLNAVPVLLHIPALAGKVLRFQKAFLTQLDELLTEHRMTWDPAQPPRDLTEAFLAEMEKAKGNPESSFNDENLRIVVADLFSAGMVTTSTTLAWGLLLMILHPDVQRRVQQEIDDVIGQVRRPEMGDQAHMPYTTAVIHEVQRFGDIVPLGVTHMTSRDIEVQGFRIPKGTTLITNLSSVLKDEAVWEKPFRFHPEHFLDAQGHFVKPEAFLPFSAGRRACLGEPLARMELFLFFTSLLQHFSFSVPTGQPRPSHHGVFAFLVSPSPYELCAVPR
How it was run: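 Biochemical fluorescence assay, insect-cell-derived enzyme. Read at 1 h; inhibition taken from loss of signal against acetonitrile. Screened at 10 uM in duplicate, with concentration series for actives.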

[2] = target: human Casein Kinase 1-delta (CK1D), CSNK1D (gene 1453) (UniProt P48730); experiment: NVS_ENZ_hCK1D: NovaScreen (NVS) Enzymatic Assay for human Casein Kinase 1-delta (CK1D) (AID 2283148)
Chain of human Casein Kinase 1-delta (CK1D), CSNK1D (gene 1453) (P48730 whole entry, looked up): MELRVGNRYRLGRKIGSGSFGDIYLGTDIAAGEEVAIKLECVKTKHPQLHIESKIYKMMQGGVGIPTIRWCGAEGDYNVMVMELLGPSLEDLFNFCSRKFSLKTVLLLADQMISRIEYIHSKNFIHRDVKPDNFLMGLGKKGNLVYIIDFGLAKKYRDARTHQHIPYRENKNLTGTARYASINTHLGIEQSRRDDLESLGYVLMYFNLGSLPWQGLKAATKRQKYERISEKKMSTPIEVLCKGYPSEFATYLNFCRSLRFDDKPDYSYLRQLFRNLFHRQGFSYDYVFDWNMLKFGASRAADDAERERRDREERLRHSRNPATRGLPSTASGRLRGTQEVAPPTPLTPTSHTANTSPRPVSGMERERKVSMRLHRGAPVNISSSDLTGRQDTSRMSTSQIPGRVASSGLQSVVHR
How it was run: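 Recombinant human CK1-delta, cell-free; fluorescent substrate with electrophoretic mobility-shift separation of product, read 1 h after dosing. Single 25 uM duplicate screen, then concentration-response up to 50 uM; loss of signal vs DMSO.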

[3] = target: human Colony Stimulating Factor 1 Receptor (CSF1R), CSF1R (gene 1436) (UniProt P07333); experiment: NVS_ENZ_hCSF1R: NovaScreen (NVS) Enzymatic Assay for human Colony Stimulating Factor 1 Receptor (CSF1R) (AID 2283150)
Chain of human Colony Stimulating Factor 1 Receptor (CSF1R), CSF1R (gene 1436) (P07333 whole entry, looked up): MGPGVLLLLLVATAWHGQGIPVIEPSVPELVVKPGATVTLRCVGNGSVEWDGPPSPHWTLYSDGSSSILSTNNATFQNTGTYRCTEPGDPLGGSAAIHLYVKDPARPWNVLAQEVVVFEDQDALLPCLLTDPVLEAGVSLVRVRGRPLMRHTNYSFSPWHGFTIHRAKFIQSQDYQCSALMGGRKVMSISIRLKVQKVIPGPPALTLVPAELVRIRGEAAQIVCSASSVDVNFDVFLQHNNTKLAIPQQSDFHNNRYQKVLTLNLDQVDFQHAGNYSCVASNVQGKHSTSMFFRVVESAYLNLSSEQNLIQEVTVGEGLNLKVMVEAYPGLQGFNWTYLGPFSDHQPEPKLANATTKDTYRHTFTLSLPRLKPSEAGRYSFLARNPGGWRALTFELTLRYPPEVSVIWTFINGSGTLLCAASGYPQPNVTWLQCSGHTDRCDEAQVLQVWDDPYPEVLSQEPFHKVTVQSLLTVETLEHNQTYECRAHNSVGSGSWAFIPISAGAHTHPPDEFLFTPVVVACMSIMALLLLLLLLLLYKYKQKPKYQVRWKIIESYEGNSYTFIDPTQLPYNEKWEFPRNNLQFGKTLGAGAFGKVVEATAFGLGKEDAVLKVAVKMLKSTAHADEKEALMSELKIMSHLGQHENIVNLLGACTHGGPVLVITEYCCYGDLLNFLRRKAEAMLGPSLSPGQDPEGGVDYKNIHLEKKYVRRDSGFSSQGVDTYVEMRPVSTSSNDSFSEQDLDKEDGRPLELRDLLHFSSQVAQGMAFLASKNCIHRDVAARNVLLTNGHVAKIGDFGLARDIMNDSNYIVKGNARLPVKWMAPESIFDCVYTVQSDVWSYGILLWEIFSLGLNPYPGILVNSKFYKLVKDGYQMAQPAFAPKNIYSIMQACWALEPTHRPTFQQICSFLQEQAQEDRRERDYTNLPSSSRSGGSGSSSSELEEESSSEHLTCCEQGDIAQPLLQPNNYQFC
How it was run: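 Cell-free recombinant human CSF1R kinase with fluorescent substrate, product separated by electrophoretic mobility shift; read 1 h after dosing. Primary screen at 25 uM in duplicate, actives then in concentration-response up to 50 uM, relative to DMSO.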

[4] = target: human CYP2C9, CYP2C9 (gene 1559) (UniProt P11712); experiment: NVS_ADME_hCYP2C9: NovaScreen (NVS) CYP450-related Enzyme Activity (ADME) Assay for human CYP2C9 (AID 2283108)
Chain of human CYP2C9, CYP2C9 (gene 1559) (P11712 whole entry, looked up): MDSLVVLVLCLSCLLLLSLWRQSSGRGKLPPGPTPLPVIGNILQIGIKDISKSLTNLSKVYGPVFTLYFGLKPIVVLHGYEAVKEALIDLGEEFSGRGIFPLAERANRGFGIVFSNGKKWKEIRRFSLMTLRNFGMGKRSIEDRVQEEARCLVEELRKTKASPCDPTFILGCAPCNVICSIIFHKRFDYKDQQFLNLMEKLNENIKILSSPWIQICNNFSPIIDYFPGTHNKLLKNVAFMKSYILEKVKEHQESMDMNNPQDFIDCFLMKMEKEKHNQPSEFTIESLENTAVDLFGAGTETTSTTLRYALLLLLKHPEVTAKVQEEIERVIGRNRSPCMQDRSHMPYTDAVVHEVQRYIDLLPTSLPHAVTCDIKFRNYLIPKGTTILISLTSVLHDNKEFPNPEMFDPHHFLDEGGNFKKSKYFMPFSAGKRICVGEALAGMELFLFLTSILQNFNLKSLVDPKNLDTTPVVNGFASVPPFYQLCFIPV
How it was run: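 Recombinant human CYP2C9 expressed in SF9 cells, fluorogenic substrate, fluorescence read 0.75 h after dosing. Chemicals first run in duplicate at 10 uM, with actives followed in concentration series; loss of signal versus acetonitrile baseline.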

[5] = target: Cytochrome P450 2C19 (Homo sapiens) (UniProt P33261); experiment: NVS_ADME_hCYP2C19: NovaScreen (NVS) CYP450-related Enzyme Activity (ADME) Assay for human CYP2C19 (AID 2283113);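 for AC50: potency for inhibition seen as loss of fluorescent signal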
How it was run: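 Biochemical CYP2C19 inhibition screen: insect-cell recombinant protein plus fluorescent substrate, 1 h, fluorescence intensity. Acetonitrile defined baseline activity. Single 10 uM concentration in duplicate, with concentration-response follow-up for actives.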

[6] = target: human Caspase 5 (CASP5), CASP5 (gene 838) (UniProt P51878); experiment: NVS_ENZ_hCASP5: NovaScreen (NVS) Enzymatic Assay for human Caspase 5 (CASP5) (AID 2283137)
Chain of human Caspase 5 (CASP5), CASP5 (gene 838) (P51878 whole entry, looked up): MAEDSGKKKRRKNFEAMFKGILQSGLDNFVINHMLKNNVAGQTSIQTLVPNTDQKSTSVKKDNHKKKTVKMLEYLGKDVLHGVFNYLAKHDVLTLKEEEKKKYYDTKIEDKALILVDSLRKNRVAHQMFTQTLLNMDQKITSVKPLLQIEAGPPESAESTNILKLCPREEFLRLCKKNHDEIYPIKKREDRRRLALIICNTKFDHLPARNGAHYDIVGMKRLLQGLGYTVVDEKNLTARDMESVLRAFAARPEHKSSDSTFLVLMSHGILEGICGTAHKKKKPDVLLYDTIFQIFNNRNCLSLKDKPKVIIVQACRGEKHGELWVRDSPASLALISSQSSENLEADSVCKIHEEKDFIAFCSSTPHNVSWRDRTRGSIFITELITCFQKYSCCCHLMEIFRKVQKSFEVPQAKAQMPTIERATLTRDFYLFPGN
How it was run: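 Recombinant E. coli-expressed human caspase 5 in a cell-free enzyme assay; fluorescence intensity read 2 hours after chemical dosing. Single-concentration duplicate screen at 25 uM, then concentration-response up to 50 uM for hits; DMSO negative control.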

[7] = target: Cytochrome P450 3A4 (Homo sapiens) (UniProt P08684); experiment: NVS_ADME_hCYP3A4: NovaScreen (NVS) CYP450-related Enzyme Activity (ADME) Assay for human CYP3A4 (AID 2283110)
Chain of Cytochrome P450 3A4 (Homo sapiens) (P08684 whole entry, looked up): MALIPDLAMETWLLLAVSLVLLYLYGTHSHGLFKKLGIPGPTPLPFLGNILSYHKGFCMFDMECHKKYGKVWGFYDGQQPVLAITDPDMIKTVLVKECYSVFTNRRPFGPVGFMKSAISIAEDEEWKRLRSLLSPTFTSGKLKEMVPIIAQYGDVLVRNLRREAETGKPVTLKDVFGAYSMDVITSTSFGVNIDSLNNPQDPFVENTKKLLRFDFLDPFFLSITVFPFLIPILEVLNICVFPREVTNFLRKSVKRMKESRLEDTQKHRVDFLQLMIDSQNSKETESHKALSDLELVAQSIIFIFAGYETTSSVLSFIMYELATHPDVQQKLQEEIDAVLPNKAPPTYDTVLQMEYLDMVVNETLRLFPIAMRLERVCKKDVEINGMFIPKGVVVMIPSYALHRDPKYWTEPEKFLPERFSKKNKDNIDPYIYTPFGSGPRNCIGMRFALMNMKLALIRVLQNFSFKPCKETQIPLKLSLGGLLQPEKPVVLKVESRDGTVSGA
How it was run: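 Cell-free recombinant enzyme expressed in insect cells; fluorescent substrate turnover read after 0.33 h, acetonitrile as negative control. Primary screen in duplicate at 10 uM, actives then tested in concentration series.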

[8] = target: human AKT serine/threonine Kinase 1 (AKT1), AKT1 (gene 207) (UniProt P31749); experiment: NVS_ENZ_hAKT1: NovaScreen (NVS) Enzymatic Assay for human AKT serine/threonine Kinase 1 (AKT1) (AID 2283138)
Chain of human AKT serine/threonine Kinase 1 (AKT1), AKT1 (gene 207) (P31749 whole entry, looked up): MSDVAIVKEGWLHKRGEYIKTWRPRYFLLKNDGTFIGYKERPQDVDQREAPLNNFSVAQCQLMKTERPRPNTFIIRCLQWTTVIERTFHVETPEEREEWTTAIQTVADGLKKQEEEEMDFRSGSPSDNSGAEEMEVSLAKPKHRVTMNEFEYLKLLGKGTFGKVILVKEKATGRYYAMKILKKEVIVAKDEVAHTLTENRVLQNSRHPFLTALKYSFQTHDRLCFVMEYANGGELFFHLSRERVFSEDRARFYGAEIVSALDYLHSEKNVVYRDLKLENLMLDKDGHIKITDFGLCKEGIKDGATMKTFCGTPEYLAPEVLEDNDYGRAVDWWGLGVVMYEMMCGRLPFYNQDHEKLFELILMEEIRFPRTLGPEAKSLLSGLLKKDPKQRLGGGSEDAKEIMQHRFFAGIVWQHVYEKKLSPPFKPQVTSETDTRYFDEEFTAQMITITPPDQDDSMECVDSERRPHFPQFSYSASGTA
How it was run: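 Cell-free recombinant enzyme with substrate; activity read by fluorescence intensity after electrophoretic mobility shift separating substrate from product, 1 h after dosing. Single-concentration duplicates at 25 uM, then singleton concentration-response up to 50 uM; loss of signal versus DMSO.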

[9] = target: Caspase-3 (Homo sapiens) (UniProt P42574); experiment: NVS_ENZ_hCASP3: NovaScreen (NVS) Enzymatic Assay for human Caspase 3 (CASP3) (AID 2283139)
Chain of Caspase-3 (Homo sapiens) (P42574 whole entry, looked up): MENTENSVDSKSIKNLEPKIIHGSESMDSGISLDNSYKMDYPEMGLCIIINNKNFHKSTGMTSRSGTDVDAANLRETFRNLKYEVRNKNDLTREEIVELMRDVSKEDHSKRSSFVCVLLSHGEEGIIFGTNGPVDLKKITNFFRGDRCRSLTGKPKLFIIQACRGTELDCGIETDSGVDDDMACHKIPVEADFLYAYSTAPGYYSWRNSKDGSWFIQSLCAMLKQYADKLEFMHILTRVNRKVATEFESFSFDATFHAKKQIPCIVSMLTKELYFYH
How it was run: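 Recombinant human caspase-3 from E. coli with a fluorogenic substrate, read by fluorescence 1 h after dosing. Primary screen in duplicate at 25 uM. Actives (for example ≥30% inhibition) rerun as concentration-response up to 50 uM.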

[10] = target: human Caspase 4 (CASP4), CASP4 (gene 837) (UniProt P49662); experiment: NVS_ENZ_hCASP4: NovaScreen (NVS) Enzymatic Assay for human Caspase 4 (CASP4) (AID 2283143)
Chain of human Caspase 4 (CASP4), CASP4 (gene 837) (P49662 whole entry, looked up): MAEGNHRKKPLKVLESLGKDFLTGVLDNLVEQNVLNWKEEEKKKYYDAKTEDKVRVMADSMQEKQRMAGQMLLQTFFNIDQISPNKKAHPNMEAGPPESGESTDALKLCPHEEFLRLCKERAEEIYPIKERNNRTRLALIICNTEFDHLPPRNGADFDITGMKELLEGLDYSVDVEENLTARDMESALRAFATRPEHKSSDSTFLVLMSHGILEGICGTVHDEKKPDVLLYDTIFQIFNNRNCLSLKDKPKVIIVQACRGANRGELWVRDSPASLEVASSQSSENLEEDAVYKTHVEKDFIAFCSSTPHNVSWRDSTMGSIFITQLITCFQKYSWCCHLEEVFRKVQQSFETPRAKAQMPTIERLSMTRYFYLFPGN
How it was run: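 The cell-free assay used E. coli-expressed enzyme with a fluorogenic substrate, read 2 h after dosing. Signal loss was scored versus DMSO. Screening was in duplicate at 25 uM, then singleton concentration-response up to 50 uM.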

[11] = target: human Beta-secretase (BACE), BACE1 (gene 23621) (UniProt P56817); experiment: NVS_ENZ_hBACE: NovaScreen (NVS) Enzymatic Assay for human Beta-secretase (BACE) (AID 2283140);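 note: hits are inhibitors that reduce fluorescent substrate signal versus DMSO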
Chain of human Beta-secretase (BACE), BACE1 (gene 23621) (P56817 whole entry, looked up): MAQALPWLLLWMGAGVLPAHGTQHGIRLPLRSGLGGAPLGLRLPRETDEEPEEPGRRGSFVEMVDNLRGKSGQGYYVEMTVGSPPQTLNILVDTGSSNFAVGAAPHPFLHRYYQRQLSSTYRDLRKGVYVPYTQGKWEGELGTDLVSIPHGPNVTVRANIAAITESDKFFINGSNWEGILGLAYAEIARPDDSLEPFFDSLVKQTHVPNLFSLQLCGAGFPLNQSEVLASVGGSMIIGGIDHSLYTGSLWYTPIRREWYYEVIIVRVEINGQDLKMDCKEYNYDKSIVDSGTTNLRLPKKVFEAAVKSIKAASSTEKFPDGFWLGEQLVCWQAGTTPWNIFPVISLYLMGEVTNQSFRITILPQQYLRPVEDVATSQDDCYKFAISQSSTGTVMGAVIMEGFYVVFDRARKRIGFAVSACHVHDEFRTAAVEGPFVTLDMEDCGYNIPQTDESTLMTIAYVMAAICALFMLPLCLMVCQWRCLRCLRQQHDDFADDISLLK
How it was run: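 Cell-free fluorescence-intensity assay of recombinant BACE1 expressed in SF9 cells, read 1 hour after dosing. Loss of signal indicates reduced protease activity, fitted relative to DMSO negative control. Primary screen at 25 uM in duplicate; actives followed in concentration series.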

With `CN(C)C(=O)NC1(c2ccccc2)CCN(CCC[C@]2(c3ccc(Cl)c(Cl)c3)CCCN(C(=O)c3ccccc3)C2)CC1` the AC50 [1] was 1.25 µM (active), the outcome [2] was “inactive” and the outcome [3] was “inactive”.
In the case of `O=C(NS(=O)(=O)/C=C/c1cccs1)c1ccc(F)cc1Br`, the AC50 [4] is reported as 4.11 µM (active).
In the case of `CCCCCCCCCC[N+](C)(C)[O-]`, the AC50 [1] is reported as 2.69 µM (active) and the outcome [5] is reported as “inactive”.
`CC(C)OC(=O)C(C)(C)Oc1ccc(C(=O)c2ccc(Cl)cc2)cc1` was tested, and the outcome [4] was “inactive” and the AC50 [5] was 4.67 µM (active).
For `CCCCCCC(CCCCCCCCCCC(=O)OCC(COC(C)=O)OC(C)=O)OC(C)=O` (stereo not drawn), the AC50 [4] was 1.41 µM (active) and the AC50 [6] was 13.7 µM (active).
With `CC(=O)OCC(COC(C)=O)OC(C)=O` the outcome [7] was “inactive”.
For `CC(C)(O)c1ccc(CNC(=O)c2cccnc2Oc2ccc(F)cc2)cc1`, the AC50 [5] was 4.26 µM (active).
For `CN(C)C(=O)NC1(c2ccccc2)CCN(CC[C@@]2(c3ccc(F)c(F)c3)CN(C(=O)c3ccccc3)CCO2)CC1`, the AC50 [7] was 5.63 µM (active), the outcome [5] was “inactive” and the outcome [8] was “inactive”. For the same molecule, the outcome [9] was “inactive”.
In the case of `CC(=O)CC(c1ccccc1)c1c(O)c2ccccc2oc1=O` (stereo not drawn), the outcome [5] is reported as “inactive”.
In the case of `CSc1ccc(Oc2ccc(S(N)(=O)=O)cc2CN(C)C)cc1C`, the AC50 [1] is reported as 4.8 µM (active), the AC50 [4] is reported as 4.84 µM (active) and the AC50 [5] is reported as 4.05 µM (active).
`CCCCC(CC)COP(=O)(OCC(CC)CCCC)OCC(CC)CCCC` (stereo not drawn) was tested, and the outcome [4] was “inactive” and the outcome [5] was “inactive”.
In the case of `NC(=Nc1ccccc1)Nc1ccccc1`, the AC50 [1] is reported as 0.984 µM (active).
`O=C1OC(c2ccc(O)cc2)(c2ccc(O)cc2)c2ccccc21` was tested, and the AC50 [4] was 6.81 µM (active) and the AC50 [5] was 0.586 µM (active).
`Cc1c(C)c2c(c(C)c1O)CCC(C)(COc1ccc(CC3SC(=O)NC3=O)cc1)O2` (stereo not drawn) was tested, and the outcome [4] was “inactive”.
With `CCCCc1nc2cccnc2n1Cc1ccc(-c2ccccc2-c2nnn[nH]2)cc1` the AC50 [4] was 2.96 µM (active).
In the case of `CC(COCC(C)OC(=O)c1ccccc1)OC(=O)c1ccccc1` (stereo not drawn), the AC50 [5] is reported as 2.27 µM (active).
With `O=C(N[C@@H](c1ccccc1)[C@@H]1CCCCN1)c1cccc(C(F)(F)F)c1Cl` the AC50 [1] was 1.06 µM (active), the AC50 [4] was 3.27 µM (active) and the outcome [7] was “inactive”. For the same molecule, the outcome [5] was “inactive”, the outcome [2] was “inactive” and the outcome [3] was “inactive”.
In the case of `CCC(C)N(C)C(=O)c1cc2ccccc2c(-c2ccccc2Cl)n1` (stereo not drawn), the AC50 [4] is reported as 4.2 µM (active).
`Cc1ccc(-c2cc(C(F)(F)F)nn2-c2ccc(S(N)(=O)=O)cc2)cc1` was tested, and the AC50 [4] was 6 µM (active) and the outcome [10] was “inactive”.
With `CCc1cc(C2=C(C(=O)O)N(c3ccccc3C(F)(F)F)S(=O)(=O)c3ccccc32)cc2c1OCO2` the outcome [4] was “inactive”, the AC50 [7] was 4.98 µM (active) and the AC50 [5] was 15.8 µM (active). The outcome [6] was “inactive”, the AC50 [11] was 6.05 µM (active) and the outcome [10] was “inactive”.
In the case of `S=c1[nH]c2ccccc2s1`, the AC50 [1] is reported as 6.77 µM (active), the AC50 [4] is reported as 7.33 µM (active) and the AC50 [5] is reported as 1.92 µM (active). For the same molecule, the outcome [8] was “inactive” and the outcome [10] was “inactive”.
In the case of `CC1(C)C(=O)NC(=O)N1CO`, the outcome [7] is reported as “inactive”.
`CC(=O)OC1CC(C)OC(C)O1` (stereo not drawn) was tested, and the outcome [1] was “inactive”, the AC50 [4] was 4.37 µM (active) and the AC50 [5] was 15.1 µM (active). The outcome [9] was “inactive”.
